These results are taken from PubChem BioAssay AID488922 (Johns Hopkins Ion Channel Center, 2010).

Screen size: about 310,000 compounds; about 3,800 (1.2%) were called active.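 The calls were made as follows: active = ratio B-score over 3 SD below the library mean, with starting fluorescence within 5 SD of its mean; inactive = the rest, inconclusive results apart.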 This excerpt belongs to a sample that is enriched for actives.

Sequence of Potassium channel subfamily K member 9 (Homo sapiens) (Q9NPC2 whole entry, looked up): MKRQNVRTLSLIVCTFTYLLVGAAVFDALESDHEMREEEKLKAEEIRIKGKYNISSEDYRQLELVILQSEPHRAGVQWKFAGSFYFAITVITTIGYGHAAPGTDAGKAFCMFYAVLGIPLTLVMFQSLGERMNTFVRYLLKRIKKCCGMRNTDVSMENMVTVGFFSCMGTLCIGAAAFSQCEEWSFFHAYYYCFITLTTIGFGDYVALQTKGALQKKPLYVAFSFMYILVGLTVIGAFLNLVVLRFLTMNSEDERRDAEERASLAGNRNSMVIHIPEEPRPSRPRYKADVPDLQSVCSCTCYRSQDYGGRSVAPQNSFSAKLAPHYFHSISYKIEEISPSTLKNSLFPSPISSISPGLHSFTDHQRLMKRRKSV

The assay concerns the target Potassium channel subfamily K member 9 (Homo sapiens) (UniProt Q9NPC2). As to the kind of experiment: KCNK9 potassium channel inhibitors, primary screen, HEK293 cells, thallium flux (AID 488922).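 As to B-score: negative B-score means less thallium flux so channel inhibition.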 As to conditions: HEK293 KCNK9, FluxOR thallium flux fluorescence, at 10 µM; hits give low values.
On to `COC(=O)c1cc(NC(=O)CC2C(=O)NCCN2C(=O)c2ccc(F)cc2)cc(C(=O)OC)c1` (configuration not stated), for which the B-score result was “inactive”. `Cc1ccc2nc(SCC(=O)N3CCN(c4ccccc4)CC3)nc(=O)n2c1`: the B-score result was “inactive”. As to `Cc1c(C(=O)N2CCCc3ccccc32)sc2nc(-c3ccccc3)cn12`, the B-score is -6.69 (active). With `FC(F)(F)c1ccc2c3n(nc2c1)CCN=C3c1ccc(Cl)cc1` the entry was “inactive”; with `COc1ccc(CCn2nnnc2C(c2ccccc2)N2CCN(C)CC2)cc1OC` (configuration not stated), “inactive”.

Take `COc1ccccc1NC(=O)CSc1nc2sc(C)c(C)c2c(=O)n1Cc1ccco1`: the B-score was -9.54 (active).

Take `CNC1(c2nnnn2-c2c(C)cccc2C)CCOC(C)(C)C1` (configuration not stated): the B-score result is “inactive”. Take `Cc1cccc(C(=O)Nc2ccc(C(=O)N/N=C/c3cccc(C)n3)cc2)c1`: the B-score result was “inactive”. Turning to `CCO[C@H]1OC(C(=O)NCc2ccccc2)=C[C@@H](c2coc3ccccc3c2=O)[C@@H]1CCCO`, the B-score result was “inactive”. With `COc1cccc2cc(C(C)N(CCCN3CCOCC3)C(=O)Nc3ccc(Cl)cc3)oc12` (configuration not stated) the figure was -9.66 (active); with `CN(C)N=Nc1ccc2nc[nH]c2c1`, “inactive”; with `COc1ccc(S(=O)(=O)NCCc2c[nH]c3ccccc23)cc1OC`, “inactive”. Turning to `Cc1ccc(S(=O)(=O)Cc2cc(-c3ccc(Cl)cc3)no2)cc1`, the B-score result was “inactive”.

Turning to `FC(F)(F)c1cc(-c2ccco2)nc(NCc2ccc(Cl)cc2)n1`, the B-score is -8.22 (active).

`O=c1[nH]c(/C=C/c2cccc(Br)c2)nc2ccccc12`: the B-score result is “inactive”. As for `Cc1ccc(N/N=C2\COC(C)(C)CC2=O)cc1`, the B-score result is “inactive”. With `O=C(c1ccccc1)C(Cn1cncn1)C(Sc1ccccc1)c1ccccc1` (configuration not stated), the B-score entry was “inactive”. With `Cc1ccccc1C(=O)Nc1ccccc1NC(=O)c1ccccc1C` the entry was “inactive”; with `Cc1ccc(-c2cc(C(=O)N/N=C/C=C/c3ccco3)c3ccccc3n2)cc1C`, “inactive”; with `C=CCc1cc(S(=O)(=O)c2ccc(O)c(CC=C)c2)ccc1O`, -11.9 (active).

For `NC(=O)c1sc2nc3c(c(-c4ccccc4)c2c1N)CCC3`, the B-score entry was “inactive”.

For `COc1ccccc1C(c1nnnn1C(C)(C)C)N1CCN(Cc2ccccc2)CC1` (configuration not stated), the B-score was -21.5 (active). On to `CCOCCCNc1nc(-c2ccccc2)nc2ccccc12`, for which the B-score entry is “inactive”. For the molecule `CC(C)(C)Oc1ncc(Br)c(OC(C)(C)C)n1`, the B-score result was “inactive”. The same measure for `N#Cc1c(NCCO)ccc([N+](=O)[O-])c1NCCO`: “inactive”. `CCOC(=O)c1sc(=NC(=O)c2ccc(Br)cc2)n(C)c1C`: the B-score result was “inactive”. The same measure for `Cc1ccc(C(=O)N/C(=C\c2ccc(F)cc2)C(=O)NCCN2CCOCC2)cc1`: “inactive”. On to `Nc1cc(C(F)(F)F)ccc1N1CCOCC1`, for which the B-score entry is “inactive”. With `COc1ccc(Nc2ncnc3sc(C)cc23)cc1` the entry was “inactive”; with `O=C(NCCCO)c1cc2c([nH]c3ccccc32)c(-c2ccc(F)cc2)n1`, “inactive”; with `O=C(CSc1ccccc1)Nc1cc(Cl)ccc1Oc1ccccc1`, -8.08 (active). The same measure for `Cc1cc(C)nc(-n2nc(C)cc2NC(=O)c2ccc(F)cc2F)n1`: “inactive”; for `CC(C)OCCCNC(=O)c1ccc(C2SCC(=O)N2Cc2ccco2)cc1` (configuration not stated): “inactive”; for `COC(=O)CSc1nc2ccccc2c(=O)n1Cc1ccccc1`: “inactive”.

As for `Cc1ccc(C2CC(=O)NC(SCC(=O)OCc3ccccc3)=C2C#N)o1` (configuration not stated), the B-score entry is “inactive”. `Cc1cccc2cc3c(N)c(C(=O)N4CCCc5ccccc54)sc3nc12`: the B-score was -6.79 (active). With `COCCCNC(=S)N1CCN(c2nc(-c3cccc(OC)c3)cs2)CC1` the entry was “inactive”. With `Cc1ccccc1C(=O)Nc1ccccc1Sc1ccccc1`, the B-score result was “inactive”.

In the case of `COc1ccc(C(=O)Nc2ccccc2C(=O)N/N=C/c2ccccc2OC)cc1`, the B-score was -13.5 (active). With `CCCC1=Nc2cc(C(=O)NCCN3CCCC3)ccc2Sc2ccccc21` the entry was “inactive”; with `COc1ccc(-c2csc(-c3cccs3)n2)cc1OC`, “inactive”; with `CCCn1c(SCC(=O)Nc2ccc(C)c(S(=O)(=O)N3CCOCC3)c2)n[nH]c1=O`, “inactive”. The same measure for `O=C(Nc1ccccc1[N+](=O)[O-])C1C(c2ccccc2)=C1c1ccccc1`: -8.24 (active); for `O=C(COC(=O)c1ncc(Cl)c(Cl)c1Cl)NC1CCS(=O)(=O)C1` (configuration not stated): “inactive”. For the molecule `CC(C)C(=O)Nc1cccc(NC(=S)NC(=O)C(c2ccccc2)c2ccccc2)c1`, the B-score is -14.9 (active). On to `CC(C)C[C@@H](CO)N1CCN(Cc2ccc(O)cc2)CCC1=O`, for which the B-score entry is “inactive”. Regarding `Cc1ccc(-n2nc(-c3ccco3)cc2C(=O)NCc2cccnc2)cc1`, the B-score entry is “inactive”. With `Oc1ccc(/C=N/Nc2nc(-c3ccccc3F)nc3ccccc23)c(O)c1`, the B-score was -10.4 (active). Take `Cc1cc(C)nc(NS(=O)(=O)c2ccc(N3C(=O)C4CCCCC4C3=O)cc2)n1` (configuration not stated): the B-score result is “inactive”. Consider `COc1ccc(C2=NS(=O)(=O)N(C)C(C(=O)N3CCCCC3)=C2)cc1`, for which the B-score result is “inactive”. Regarding `CC(NCC(=O)Nc1cc(Cl)cc(Cl)c1)c1ccccc1` (configuration not stated), the B-score result is “inactive”. Regarding `O=C1CCCC(O)=C1N=Nc1ccc2ncsc2c1`, the B-score entry is “inactive”. As for `O=C(CCNC(=O)c1ccc(Br)cc1)Nc1cccc(S(=O)(=O)N2CCCCC2)c1`, the B-score entry is “inactive”. Take `COc1cccc(CNS(=O)(=O)c2ccc3c(c2)N(C(C)=O)CCS3)c1`: the B-score entry is “inactive”.

On to `O=C(O)CN1CCN(C(c2ccccc2)c2ccccc2)CC1`, for which the B-score result is “inactive”. Regarding `CCC(C)c1ccc(NC(=S)N2CCCC2)cc1` (configuration not stated), the B-score result was “inactive”.

Take `CCCCn1c(N)c(N(CC(C)C)C(=O)c2cccc(S(=O)(=O)N3CCN(C(C)=O)CC3)c2)c(=O)[nH]c1=O`: the B-score result was “inactive”. As for `CC1(C)CC(=O)c2c(n(S(=O)(=O)c3ccccc3)c3ccc(NS(=O)(=O)c4ccccc4)cc23)C1`, the B-score entry was “inactive”. In the case of `O=C(NC(=S)Nc1ccc2oc(=O)ccc2c1)c1ccc(-c2cccc(Cl)c2Cl)o1`, the B-score entry is “inactive”. The same measure for `COc1ccc(/C(N)=N/OC(=O)Cc2ccccc2)cc1`: “inactive”. Turning to `C(=N\Nc1ccc2ccccc2n1)/c1ccc2c(c1)OCO2`, the B-score was -6.68 (active). For `Oc1ccccc1CN1CCN(C(c2ccccc2)c2ccccc2)CC1`, the B-score entry was “inactive”. Take `O=C(O)COCC(=O)NCc1csc2ccc(Cl)cc12`: the B-score result is “inactive”. Turning to `Brc1ccc(C2CC(c3ccccc3)=Nc3ccccc3N2)cc1` (configuration not stated), the B-score was -9.6 (active).

Turning to `O=C(Nc1ccccc1N1CCCC1)c1ccc2ccccc2c1`, the B-score result is “inactive”. Turning to `CN(Cc1c(F)cccc1Cl)S(=O)(=O)c1cccs1`, the B-score entry is “inactive”.

Take `CN(C(=O)CSc1nc(C2CC2)nc2ccccc12)c1nc(-c2ccccc2)cs1`: the B-score result was “inactive”.
